Experimental data published in PubChem BioAssay AID1159580 (chemical genetic matrix, 2015).
Out of some 5,500 compounds screened, about 2,000 (36%) were called active. About 18% were inconclusive and are not listed. No stated cut-off is given here; in the data, active means normalized growth mostly below about 0.91 (no sharp cut-off); inconclusive means no clear call, values can overlap the other calls; inactive means mostly above about 0.92. Some of the results follow.

Assay: chemical genetic growth profiling, strain panel (AID 1159580);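 further: tested at 20 µM; growth read once vehicle control cultures reached saturation at 30 °C; 1 = growth at the plate median or of vehicle wells; lower values mean less growth of the strain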
Settings: S. cerevisiae deletion strains, growth OD

Measured: normalized growth

C/C(=N/OC(=O)Nc1ccc(Cl)cc1)c1ccc2c(c1)CCO2
active: locus YHR030C, strain SLT2, hits give low values 0.607 | locus YLR113W, strain HOG1, hits give low values 0.755 | locus YPL256C, strain CLN2, hits give low values 0.853
inactive: locus YAR019C, strain CDC15, hits give low values 0.946 | locus YBL105C, strain PKC1, hits give low values 0.95 | locus YBR135W, strain CKS1, hits give low values 0.954 | locus YBR136W, strain MEC1, hits give low values 0.95 | locus YBR160W, strain CDC28, hits give low values 0.943 | locus YDL017W, strain CDC7, hits give low values 0.947 | locus YDL028C, strain MPS1, hits give low values 0.955 | locus YDL101C, strain DUN1, hits give low values 0.948 | locus YDL108W, strain KIN28, hits give low values 0.966 | locus YDL132W, strain cdc53, hits give low values 0.935 | locus YDL214C, strain PRR2, hits give low values 0.868 | locus YDR052C, strain DBF4, hits give low values 0.957 | locus YDR054C, strain cdc34, hits give low values 0.93 | locus YDR226W, strain ADK1, hits give low values 0.949 | locus YDR477W, strain SNF1, hits give low values 0.853 | locus YER123W, strain YCK3, hits give low values 0.858 | locus YER133W, strain GLC7, hits give low values 0.837 | locus YFL009W, strain cdc4, hits give low values 0.949 | locus YFL029C, strain CAK1, hits give low values 0.939 | locus YFR003C, strain YPI1, hits give low values 0.959 | locus YFR019W, strain FAB1, hits give low values 0.93 | locus YFR028C, strain CDC14, hits give low values 0.953 | locus YGR040W, strain KSS1, hits give low values 0.835 | locus YGR052W, strain FMP48, hits give low values 0.908 | locus YGR092W, strain DBF2, hits give low values 0.599 | locus YHR079C, strain IRE1, hits give low values 0.775 | locus YHR082C, strain KSP1, hits give low values 0.838 | locus YHR205W, strain SCH9, hits give low values 0.756 | locus YIL147C, strain SLN1, hits give low values 0.949 | locus YJL095W, strain BCK1, hits give low values 0.69 | locus YJL128C, strain PBS2, hits give low values 0.951 | locus YJL157C, strain FAR1, hits give low values 0.852 | locus YJR016C, strain ILV3, hits give low values 0.938 | locus YJR066W, strain TOR1 (second series), hits give low values 0.745 | locus YJR066W, strain TOR1, hits give low values 0.727 | locus YKL048C, strain ELM1, hits give low values 0.966 | locus YKL067W, strain YNK1, hits give low values 0.891 | locus YKL101W, strain HSL1, hits give low values 0.92 | locus YKL193C, strain SDS22, hits give low values 0.941 | locus YKL203C, strain TOR2, hits give low values 0.85 | locus YLR133W, strain CKI1, hits give low values 0.884 | locus YLR403W, strain SFP1, hits give low values 0.777 | locus YML070W, strain DAK1, hits give low values 0.874 | locus YMR001C, strain CDC5, hits give low values 0.946 | locus YMR205C, strain PFK2 (second series), hits give low values 0.908 | locus YMR277W, strain FCP1, hits give low values 0.949 | locus YNL006W, strain LST8, hits give low values 0.97 | locus YNL020C, strain ARK1, hits give low values 0.873 | locus YNL161W, strain CBK1, hits give low values 0.951 | locus YNL183C, strain NPR1, hits give low values 0.775 | locus YNL207W, strain RIO2, hits give low values 0.936 | locus YNL222W, strain SSU72, hits give low values 0.954 | locus YNL307C, strain MCK1 (second series), hits give low values 0.832 | locus YOL078W, strain AVO1, hits give low values 0.951 | locus YOL136C, strain PFK27, hits give low values 0.864 | locus YOR061W, strain CKA2, hits give low values 0.873 | locus YOR119C, strain RIO1, hits give low values 0.894 | locus YOR231W, strain MKK1, hits give low values 0.808 | locus YOR329C, strain SCD5, hits give low values 0.956 | locus YPL031C, strain PHO85, hits give low values 0.806 | locus YPL153C, strain RAD53, hits give low values 0.846 | locus YPL204W, strain HRR25, hits give low values 0.803 | locus YPL209C, strain IPL1, hits give low values 0.956 | locus YPR025C, strain CCL1, hits give low values 0.955 | locus YPR106W, strain ISR1, hits give low values 0.959 | locus YPR111W, strain DBF20, hits give low values 0.96 | strain NNK1, hits give low values 0.951 | strain TSCII, hits give low values 0.938
